# Results reported in PubChem BioAssay (EPA / NIEHS).
# Active and inactive are the calls of the source. The calls were made as follows: active = hit-call score of the fitted dose curve at least 0.9, where 1 is the maximum; inactive = score below 0.9.
# Legend:
# [1] = ATG_GRE_CIS: Attagene CIS-FACTORIAL HepG2 Assay for human Glucocorticoid Response Elements (GRE) (AID 2282947); settings: HepG2 GRE cis-reporter, Attagene multiplex mRNA; actives raise or lower the signal
# In short: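 Following 24 h chemical exposure of transiently transfected HepG2 cells, total RNA was reverse-transcribed and reporter cDNA amplified, fluorescently labelled and sized by capillary electrophoresis. Signal gain or loss was fitted relative to DMSO vehicle.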
# [2] = ATG_ISRE_CIS: Attagene CIS-FACTORIAL HepG2 Assay for human Interferon Regulatory Factor 1 (IRF1) binding to an Interferon-Stimulated Response Element (ISRE) (AID 2282948); settings: HepG2 ISRE cis-reporter (Attagene), mRNA transcription readout; actives raise or lower the signal
# In short: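 Transiently transfected HepG2 cells carrying cis-element reporter units, dosed 24 hours. Reporter mRNA quantified by RT-PCR, fluorescent primer extension, HpaI digestion and capillary electrophoresis. Bidirectional fitting relative to DMSO.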
# [3] = ATG_M_32_CIS: Attagene CIS-FACTORIAL HepG2 Assay for M32 Transcription Factor (Internal Marker) (AID 2282949); settings: HepG2 Attagene cis-factorial M32 reporter, mRNA; actives raise or lower the signal;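 also: background control marker of the multiplexed CIS panel rather than a real target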
# In short: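 HepG2 cells transiently transfected with multiplexed cis-regulated reporter units, dosed 24 h. Reporter mRNA quantified by RT-PCR, 6-FAM labelling, HpaI digestion and capillary electrophoresis; bidirectional fit vs DMSO.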
# [4] = ATG_M_06_CIS: Attagene CIS-FACTORIAL HepG2 Assay for M06 Transcription Factor (Internal Marker) (AID 2282950); settings: HepG2 Attagene CIS-FACTORIAL M06 internal marker reporter; actives raise or lower the signal
# In short: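 Fluorescence-labelled RT-PCR products from cis-promoter reporter units, cut with HpaI and resolved by capillary electrophoresis, give the signal. Cells are human HepG2, dosed for 24 h. Serves as background control, fitted relative to DMSO.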
# [5] = target: Hypoxia-inducible factor 1-alpha (Homo sapiens) (UniProt Q16665); test: ATG_HIF1a_CIS: Attagene CIS-FACTORIAL HepG2 Assay for human Hypoxia Inducible Factor 1 (HIF1A) (AID 2282951); settings: HepG2 Attagene cis-factorial HIF1a reporter transcription; actives raise or lower the signal
# In short: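 In this multiplexed cell assay, HepG2 cells bearing transfected cis reporters are dosed for 24 h and reporter mRNA is read by RT-PCR plus capillary electrophoresis; signal increases and decreases are both scored against DMSO.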
# [6] = target: Hepatocyte nuclear factor 6 (Homo sapiens) (UniProt Q9UBC0); test: ATG_HNF6_CIS: Attagene CIS-FACTORIAL HepG2 Assay for human Hepatocyte Nuclear Factor 6 (HNF6) (AID 2282952); settings: HepG2 Attagene cis-factorial HNF6 reporter transcription; actives raise or lower the signal
# In short: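 HepG2 cells transiently transfected with cis-element-driven multiple reporter transcription units, dosed 24 h; reporter mRNA quantified by RT-PCR, FAM primer extension, HpaI digestion and capillary electrophoresis; bidirectional fit versus DMSO baseline.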
# [7] = ATG_MRE_CIS: Attagene CIS-FACTORIAL HepG2 Assay for human Metal Responsive Element (MRE) (AID 2282954); settings: HepG2 MRE cis-reporter transcription, Attagene multiplex; actives raise or lower the signal
# In short: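 Step one: transfect HepG2 with cis-regulated reporter units. Step two: dose 24 h. Step three: isolate RNA, RT-PCR, 6-FAM label, HpaI digest, capillary electrophoresis. Fit bidirectionally to DMSO.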
# [8] = ATG_PBREM_CIS: Attagene CIS-FACTORIAL HepG2 Assay for human Phenobarbital-responsive Enhancer Module (PBREM) (AID 2282955); settings: HepG2 PBREM cis-reporter, Attagene multiplexed transcription; actives raise or lower the signal
# In short: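 After a 24 h incubation with test chemical, transfected HepG2 cells yield total RNA; reporter-specific RT-PCR products are fluorescently labelled, HpaI-digested and resolved by capillary electrophoresis against ROX size standards.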
# [9] = target: Heat shock factor protein 1 (Homo sapiens) (UniProt Q00613); test: ATG_HSE_CIS: Attagene CIS-FACTORIAL HepG2 Assay for human Heat Shock Transcription Factor 1 (HSE) (AID 2282953); settings: HepG2 HSE cis-reporter, Attagene RNA transcription; actives raise or lower the signal
# In short: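 After a 24 h incubation with test chemical, transfected HepG2 cells were harvested for RNA; reporter transcripts were measured by RT-PCR and capillary electrophoresis. Values reflect gain or loss of signal relative to DMSO.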
# Chain of Heat shock factor protein 1 (Homo sapiens) (Q00613 whole entry, looked up): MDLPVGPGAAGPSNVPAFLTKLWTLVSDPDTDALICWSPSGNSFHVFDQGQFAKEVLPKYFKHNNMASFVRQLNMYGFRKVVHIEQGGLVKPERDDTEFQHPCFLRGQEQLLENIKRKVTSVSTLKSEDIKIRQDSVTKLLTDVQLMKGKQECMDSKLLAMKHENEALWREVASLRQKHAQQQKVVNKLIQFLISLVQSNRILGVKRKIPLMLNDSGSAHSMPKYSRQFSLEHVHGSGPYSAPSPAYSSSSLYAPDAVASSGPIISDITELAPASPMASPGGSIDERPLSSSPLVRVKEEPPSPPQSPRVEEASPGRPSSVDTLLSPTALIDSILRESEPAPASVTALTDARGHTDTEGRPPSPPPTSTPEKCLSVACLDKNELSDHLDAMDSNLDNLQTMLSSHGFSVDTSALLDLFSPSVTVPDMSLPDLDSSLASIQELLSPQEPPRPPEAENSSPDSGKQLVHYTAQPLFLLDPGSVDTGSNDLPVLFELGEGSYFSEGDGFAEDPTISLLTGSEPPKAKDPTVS
# Chain of Hepatocyte nuclear factor 6 (Homo sapiens) (Q9UBC0 whole entry, looked up): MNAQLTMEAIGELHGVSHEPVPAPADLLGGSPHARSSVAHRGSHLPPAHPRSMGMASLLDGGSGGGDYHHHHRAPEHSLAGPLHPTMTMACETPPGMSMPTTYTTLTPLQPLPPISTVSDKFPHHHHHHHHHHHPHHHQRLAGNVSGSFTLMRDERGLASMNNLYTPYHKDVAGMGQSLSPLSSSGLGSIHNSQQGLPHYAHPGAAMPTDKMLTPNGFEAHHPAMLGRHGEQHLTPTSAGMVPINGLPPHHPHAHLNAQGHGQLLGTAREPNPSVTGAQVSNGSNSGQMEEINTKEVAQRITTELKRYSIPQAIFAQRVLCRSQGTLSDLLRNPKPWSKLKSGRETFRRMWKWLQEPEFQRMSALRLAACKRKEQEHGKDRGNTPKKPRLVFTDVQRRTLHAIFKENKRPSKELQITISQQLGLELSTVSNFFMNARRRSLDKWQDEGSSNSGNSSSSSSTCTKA
# Chain of Hypoxia-inducible factor 1-alpha (Homo sapiens) (Q16665 whole entry, looked up): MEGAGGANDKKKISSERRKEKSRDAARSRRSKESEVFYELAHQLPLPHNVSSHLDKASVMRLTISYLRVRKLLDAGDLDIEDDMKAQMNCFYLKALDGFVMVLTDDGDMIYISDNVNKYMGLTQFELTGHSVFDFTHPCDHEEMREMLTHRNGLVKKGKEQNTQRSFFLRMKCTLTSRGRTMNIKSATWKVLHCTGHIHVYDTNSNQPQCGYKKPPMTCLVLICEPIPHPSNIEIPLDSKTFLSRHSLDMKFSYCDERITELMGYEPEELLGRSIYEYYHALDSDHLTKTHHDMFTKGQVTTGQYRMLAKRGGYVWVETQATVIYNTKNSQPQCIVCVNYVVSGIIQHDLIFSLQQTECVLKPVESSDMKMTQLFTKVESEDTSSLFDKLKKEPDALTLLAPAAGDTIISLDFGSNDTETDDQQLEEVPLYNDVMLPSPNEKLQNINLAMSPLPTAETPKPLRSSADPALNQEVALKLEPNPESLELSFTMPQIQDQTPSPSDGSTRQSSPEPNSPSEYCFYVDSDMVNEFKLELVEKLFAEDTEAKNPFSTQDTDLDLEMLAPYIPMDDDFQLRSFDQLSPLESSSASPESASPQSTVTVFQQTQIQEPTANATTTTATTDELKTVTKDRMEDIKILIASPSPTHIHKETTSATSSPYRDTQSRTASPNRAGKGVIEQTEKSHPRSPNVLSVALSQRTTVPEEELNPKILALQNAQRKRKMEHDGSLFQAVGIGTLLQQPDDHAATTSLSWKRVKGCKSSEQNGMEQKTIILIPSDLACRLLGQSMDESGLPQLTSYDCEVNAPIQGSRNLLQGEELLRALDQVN
smiles,measurement,setting,value
CC(=O)OCCOC(C)=O,outcome,[1],inactive
same,outcome,[2],inactive
same,outcome,[3],inactive
same,outcome,[4],inactive
same,outcome,[5],inactive
same,outcome,[6],inactive
same,outcome,[7],inactive
same,outcome,[8],inactive
CCCCCCCCCCCCOCCO,outcome,[1],inactive
same,AC50,[2],20.4 µM (active)
same,outcome,[3],inactive
same,outcome,[4],inactive
same,outcome,[5],inactive
same,outcome,[6],inactive
same,AC50,[7],52.1 µM (active)
same,outcome,[8],inactive
CCCCC(CC)COCCC#N (stereo not given),outcome,[1],inactive
same,outcome,[2],inactive
same,outcome,[3],inactive
same,outcome,[4],inactive
same,outcome,[5],inactive
same,outcome,[6],inactive
same,outcome,[9],inactive
same,outcome,[8],inactive
CC1(C)[C@H]2CC[C@]1(C)[C@H](O)C2,outcome,[1],inactive
same,outcome,[2],inactive
same,outcome,[3],inactive
same,outcome,[4],inactive
same,outcome,[6],inactive
same,outcome,[9],inactive
same,outcome,[7],inactive
same,outcome,[8],inactive
CC(C)c1cccc(O)c1,outcome,[1],inactive
same,outcome,[2],inactive
same,outcome,[3],inactive
same,outcome,[4],inactive
same,outcome,[5],inactive
same,outcome,[6],inactive
same,outcome,[7],inactive
same,outcome,[8],inactive
CCCCC(CC)COC(=O)/C=C\C(=O)OCC(CC)CCCC (stereo not given),outcome,[1],inactive
same,outcome,[2],inactive
same,outcome,[3],inactive
same,outcome,[4],inactive
same,AC50,[5],21.2 µM (active)
same,AC50,[6],171 µM (active)
same,outcome,[7],inactive
same,outcome,[8],inactive
CCCCCCCCCCN,outcome,[1],inactive
same,outcome,[2],inactive
same,outcome,[3],inactive
same,outcome,[4],inactive
same,outcome,[5],inactive
same,outcome,[6],inactive
same,outcome,[9],inactive
same,outcome,[7],inactive
same,outcome,[8],inactive
CN1Cc2c(N)cccc2C(c2ccccc2)C1 (stereo not given),outcome,[1],inactive
same,outcome,[2],inactive
same,outcome,[3],inactive
same,outcome,[4],inactive
same,outcome,[6],inactive
same,outcome,[9],inactive
same,outcome,[7],inactive
Nc1ccc(S(=O)(=O)O)c(N)c1,outcome,[1],inactive
same,outcome,[2],inactive
same,outcome,[3],inactive
same,outcome,[4],inactive
same,outcome,[6],inactive
same,outcome,[9],inactive
same,outcome,[7],inactive
CC(C=O)Cc1ccc(C(C)C)cc1 (stereo not given),outcome,[1],inactive
same,outcome,[2],inactive
same,outcome,[3],inactive
same,outcome,[4],inactive
same,outcome,[5],inactive
same,outcome,[6],inactive
same,outcome,[7],inactive
same,outcome,[8],inactive
CCCCc1ccc(N)cc1,outcome,[1],inactive
same,outcome,[2],inactive
same,outcome,[3],inactive
same,outcome,[4],inactive
same,outcome,[5],inactive
same,outcome,[6],inactive
same,outcome,[9],inactive
same,outcome,[7],inactive
same,outcome,[8],inactive
FC1(F)C(F)(F)C(F)(F)C2(F)C(F)(C1(F)F)C(F)(F)C(F)(F)C1(F)C(F)(F)C(F)(F)C(F)(F)C(F)(F)C12F (stereo not given),outcome,[1],inactive
same,outcome,[2],inactive
same,outcome,[3],inactive
same,outcome,[4],inactive
same,outcome,[5],inactive
same,outcome,[6],inactive
same,outcome,[9],inactive
same,outcome,[7],inactive
same,outcome,[8],inactive
C[C@]12CC[C@H]3[C@@H](CCC4=CC(=O)CC[C@@]43C)[C@@H]1CC[C@@H]2C(=O)CO,outcome,[1],inactive
same,AC50,[2],100 µM (active)
same,outcome,[3],inactive
same,outcome,[4],inactive
same,outcome,[6],inactive
same,AC50,[9],60.1 µM (active)
same,AC50,[7],100 µM (active)
same,AC50,[8],3.31 µM (active)
O=C(O)CCSCCC(=O)O,outcome,[1],inactive
same,outcome,[2],inactive
same,outcome,[3],inactive
same,outcome,[4],inactive
same,outcome,[5],inactive
same,outcome,[6],inactive
same,outcome,[7],inactive
same,outcome,[8],inactive
CCCCCC=CCC(=O)OC,outcome,[1],inactive
same,outcome,[2],inactive
same,outcome,[3],inactive
same,outcome,[4],inactive
same,outcome,[6],inactive
same,outcome,[9],inactive
same,outcome,[7],inactive
CC[C@]12CCCN3CCc4c(n(c5ccccc45)[C@@](O)(C(=O)OC)C1)[C@@H]32,outcome,[1],inactive
same,outcome,[2],inactive
same,outcome,[3],inactive
same,outcome,[4],inactive
same,outcome,[6],inactive
same,AC50,[9],159 µM (active)
c1ccc2[nH]ccc2c1,outcome,[1],inactive
same,outcome,[2],inactive
same,outcome,[3],inactive
same,outcome,[4],inactive
same,outcome,[6],inactive
same,outcome,[9],inactive
same,outcome,[7],inactive
O=C1C(c2[nH]c3ccc(S(=O)(=O)O)cc3c2O)=Nc2ccc(S(=O)(=O)O)cc21,outcome,[2],inactive
same,outcome,[3],inactive
same,outcome,[4],inactive
same,outcome,[5],inactive
same,outcome,[6],inactive
same,outcome,[7],inactive
CC(C)(COC(=O)c1ccccc1)COC(=O)c1ccccc1,outcome,[1],inactive
same,outcome,[3],inactive
same,outcome,[4],inactive
same,outcome,[6],inactive
same,outcome,[9],inactive
same,outcome,[7],inactive
O=C1CCc2ccccc2O1,outcome,[1],inactive
same,outcome,[3],inactive
same,outcome,[5],inactive
same,outcome,[6],inactive
same,outcome,[9],inactive
same,outcome,[7],inactive
CC1(C)C(=O)N(Br)C(=O)N1Cl,outcome,[2],inactive
same,outcome,[3],inactive
same,outcome,[4],inactive
same,outcome,[5],inactive
same,outcome,[6],inactive
same,outcome,[9],inactive
same,outcome,[7],inactive
same,outcome,[8],inactive
CC(C)C1CCC(O)CC1 (stereo not given),outcome,[1],inactive
same,outcome,[3],inactive
same,outcome,[4],inactive
same,outcome,[5],inactive
same,outcome,[6],inactive
same,outcome,[9],inactive
same,outcome,[7],inactive
C=C(C)C(=O)NCCCN(C)C,outcome,[1],inactive
same,outcome,[3],inactive
same,outcome,[4],inactive
same,outcome,[5],inactive
same,outcome,[6],inactive
same,outcome,[9],inactive
same,outcome,[7],inactive
OCCCCCO,outcome,[2],inactive
same,outcome,[3],inactive
same,outcome,[4],inactive
same,outcome,[5],inactive
same,outcome,[6],inactive
same,outcome,[9],inactive
same,outcome,[7],inactive
same,outcome,[8],inactive
C[C@H]1C[C@H]2[C@@H]3CCC4=CC(=O)C=C[C@]4(C)[C@@]3(F)[C@@H](O)C[C@]2(C)[C@@]1(O)C(=O)COP(=O)(O)O,AC50,[1],0.0823 µM (active)
same,outcome,[3],inactive
same,outcome,[4],inactive
same,outcome,[5],inactive
same,outcome,[6],inactive
same,outcome,[7],inactive
CCCCCCCCCCCCCCCCCC(=O)OCC(CC)CCCC (stereo not given),outcome,[2],inactive
same,outcome,[3],inactive
same,outcome,[4],inactive
same,outcome,[5],inactive
same,outcome,[6],inactive
same,outcome,[9],inactive
same,outcome,[7],inactive
CC(C)=CCO,outcome,[2],inactive
same,outcome,[3],inactive
same,outcome,[4],inactive
same,outcome,[5],inactive
same,outcome,[6],inactive
same,outcome,[9],inactive
same,outcome,[7],inactive
CC1COc2ccccc2N1C(=O)C(Cl)Cl (stereo not given),outcome,[1],inactive
same,outcome,[3],inactive
same,outcome,[4],inactive
same,outcome,[5],inactive
same,outcome,[6],inactive
same,outcome,[9],inactive
same,AC50,[7],62.1 µM (active)
same,outcome,[8],inactive
CC(c1cc2ccccc2s1)N(O)C(N)=O (stereo not given),outcome,[1],inactive
same,outcome,[3],inactive
same,outcome,[4],inactive
same,outcome,[5],inactive
same,outcome,[6],inactive
same,outcome,[9],inactive
same,outcome,[7],inactive
C/C=C(\C)C(=O)OCc1ccccc1,outcome,[1],inactive
same,outcome,[3],inactive
same,outcome,[4],inactive
same,outcome,[5],inactive
same,outcome,[6],inactive
same,outcome,[9],inactive
same,outcome,[7],inactive
O=CCCc1ccccc1,outcome,[2],inactive
same,outcome,[3],inactive
same,outcome,[4],inactive
same,outcome,[5],inactive
same,outcome,[6],inactive
same,outcome,[9],inactive
CC(C)C(C)(C)C(C)(C)C(C)(C)S,outcome,[2],inactive
same,outcome,[3],inactive
same,outcome,[4],inactive
same,outcome,[5],inactive
same,outcome,[6],inactive
same,outcome,[9],inactive
